For orientation: inhibition means the relative decrease from the control value, in per cent.

The values that follow come from PubChem BioAssay AID651821 (The Scripps Research Institute Molecular Screening Center, 2012).

Screen size: about 370,000 compounds; about 4,700 (1.3%) were called active.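 Rule for the calls: active = inhibition above the plate cutoff, the mean of all test compounds on that plate plus 3 SD (cut at about 35% in these data); inactive = the rest.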 The full list was thinned out, with actives kept by preference.

The experiment is described as follows: small molecules binding CAG repeat RNA – biochemical, fluorescence, primary screen (AID 651821).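 Note: 0% = DMSO alone and 100% = 100 µM mitoxantrone as full dye displacement; higher means more dye released from RNA so lower well fluorescence.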 The conditions noted are these: r(CAG) RNA repeat, TO-PRO-1 dye displacement fluorescence; at 3 µM; stronger effect = higher value.
For `NS(=O)(=O)c1ccc(CNC(=S)NC(=O)c2ccco2)cc1`, the inhibition is 0.4% (inactive).
Consider `COC(=O)c1ccc(NC(=O)CSc2nc(N)c(NC(=O)c3ccc(Br)o3)c(=O)[nH]2)cc1`, for which the inhibition is 8.43% (inactive).
`COc1cccc(-c2cc(CNC(=O)[C@@H](Cc3ccccc3)NC(=O)[C@H]3O[C@@H](n4cnc(C(N)=O)n4)[C@H](O)[C@@H]3O)no2)c1`: the inhibition is 6.53% (inactive).
As for `O=C(OC12CCCN(C1)/C(=C/c1ccccc1)C2)c1ccco1` (stereo not drawn), the inhibition is 3.14% (inactive).
Consider `O=C(N[C@@H](Cc1c[nH]c2ccccc12)C(=O)O)OCC1c2ccccc2-c2ccccc21`, for which the inhibition was 59.4% (active).
With `N#CCC(=O)Nc1ccc(C(=O)OCC(=O)Nc2sc3c(c2C#N)CCCC3)cc1`, the inhibition is 37.6% (active).
Under `O=C(Nc1nncs1)c1cccc(S(=O)(=O)N2CCCCC2)c1` stands 0.89% (inactive); under `CCSc1nc(-c2ccc(OC)cc2)cc(-c2ccc(OC)cc2)c1C#N`, 0.76% (inactive); under `COc1ccc(/C=C2\CC3(OC(C)=O)CCCN2C3)cc1` (stereo not drawn), -0.3% (inactive).
For `CCCCN(C(C)=O)c1ccc2c(c1)C1CC2CCN1Cc1ccccc1` (stereo not drawn), the inhibition was -3.96% (inactive).
As to `Cc1[nH]c2ccc(S(N)(=O)=O)cc2c1C`, the inhibition is 2.18% (inactive).
In the case of `CCN(C(=O)[C@@H](C1CC1)[C@@H](O)c1ccc2ccccc2c1)c1ccccc1`, the inhibition was -1.86% (inactive).
With `COc1ccc(-c2cc(-c3nnc(SCC(=O)Nc4cccc5ccccc45)n3N)[nH]n2)cc1`, the inhibition is 10.7% (inactive).
For `Cc1ccc(NC(=O)Nc2nnc(-c3ccncc3)s2)cc1`, the inhibition was 56.5% (active).
In the case of `CCCCC[C@@H]1C=C(C(=O)OCC)[C@H](c2ccccc2)N1S(=O)(=O)c1ccc(C)cc1`, the inhibition was 5.36% (inactive).
Turning to `CCC(=O)OCCCN1C(=O)CCC12CCC(c1ccccc1)CC2` (stereo not drawn), the inhibition was -0.66% (inactive).
`CCOc1ccc(-c2n[nH]c(=S)n2/N=C/c2cc3c(cc2[N+](=O)[O-])OCO3)cc1`: the inhibition was 4.13% (inactive).
As to `C#CCNC(=O)C[C@H]1C[C@@]2(C(=O)OC)C(=C[C@H](C(C)C)O[C@@H]2C2CC2)N(Cc2ccco2)C1=O`, the inhibition is -0.82% (inactive).
Consider `Cc1ccc(S(=O)(=O)Nc2nc3ccccc3s2)cc1[N+](=O)[O-]`, for which the inhibition was 45% (active).
Consider `Cc1ccc(C(=O)C2CCN(CC(=O)NCCC(C)C)CC2)cc1`, for which the inhibition is -4.12% (inactive).
Take `COc1ccc(CN(CCN2CCOCC2)C(=O)c2ccc(C)cc2)cc1OC`: the inhibition was 1.93% (inactive).
As to `NC(=O)c1c(Nc2nc3c(F)cccc3s2)sc2c1CCCC2`, the inhibition is 52.5% (active).
The figure for `Cc1ccc(N)cc1CN1CCN(c2ncc(Cc3ccccc3)cn2)CC1` is 3.17% (inactive); for `NS(=O)(=O)c1ccc(N=Nc2c(O)[nH]c3ccc(Br)cc23)cc1` it is 51.6% (active).
For `COc1ccc(S(=O)(=O)Nc2cc(C)on2)cc1NC(C)=O`, the inhibition is 3.85% (inactive).
The figure for `CC(C)CC(=O)N/C(N)=N/c1nc2ccccc2s1` is 0.1% (inactive); for `COc1ccc(OC)c(-n2cc3c(=O)n(C)c(=O)n(C)c3c2)c1` it is 2.65% (inactive).
For `COc1ccc([C@H]2OC(=O)C[C@H]2C(=O)N2CCN(c3ccccc3F)CC2)cc1OC`, the inhibition was -0.41% (inactive).
`Cc1oc2c(C)c3oc(=O)c(CC(=O)N[C@@H](CC(C)C)C(=O)N[C@@H](Cc4ccccc4)C(=O)O)c(C)c3cc2c1C`: the inhibition is 15.8% (inactive).
As for `N#Cc1c(-c2ccccc2)nc(SCc2ccc([N+](=O)[O-])cc2)[nH]c1=O`, the inhibition is 74% (active).
Regarding `C=CCn1c(SCC(N)=O)nnc1-c1ccccc1OC`, the inhibition was 2.58% (inactive).
Regarding `COc1ccc(CN2C(=O)N3Cc4cc(OC)ccc4C3CS2(=O)=O)cc1` (stereo not drawn), the inhibition was 1.88% (inactive).
Regarding `CN1CCN(S(=O)(=O)c2cccc(C(=O)Nc3cccc(S(N)(=O)=O)c3)c2)CC1`, the inhibition is 1.84% (inactive).
Take `C/C(=N/OC(=O)c1ccc(Br)cc1)c1ccc(C)cc1`: the inhibition is -2.66% (inactive).
Regarding `COC(=O)Cc1nnn2c1[C@H](C)[C@@H](OC)c1cc(Br)ccc1-2`, the inhibition is -0.28% (inactive).
Under `O=C(Nc1nncs1)c1ccccc1NS(=O)(=O)c1cccs1` stands 36.4% (active).
For `CCCc1cc(=O)[nH]c(SCC(=O)Nc2ccc(C(=O)Nc3ccccc3OC)cc2)n1`, the inhibition is 31.1% (inactive).
`COc1ccc(NS(=O)(=O)c2cc(NC(=O)COc3ccccc3F)ccc2OC)cc1`: the inhibition was 4.34% (inactive).
As to `Nc1[nH]c(C(=O)c2ccc(Br)cc2)c(-c2ccc3c(c2)OCO3)c1C(=O)NCCc1c[nH]c2ccccc12`, the inhibition was 14.8% (inactive).
Turning to `Cc1cccc(OCC(=O)Nc2ccc(C(=O)O)cc2NC(=O)COc2cccc(C)c2)c1`, the inhibition is 50.5% (active).
In the case of `COc1ccc(CCNS(=O)(=O)c2ccc(Cl)s2)cc1OC`, the inhibition was -4.15% (inactive).
With `Cc1cc(N2CCN(C(=O)OC(C)(C)C)C[C@H]2C)ccc1N1CCN(Cc2ccccc2)[C@H](C)C1`, the inhibition is 0.53% (inactive).
Take `Cc1ccc(S(=O)(=O)N2CC3C(=O)C[C@@H](c4ccccc4Cl)N(S(=O)(=O)c4ccc(C)cc4)C3CC2c2ccccc2)cc1` (stereo partly drawn): the inhibition was 8.71% (inactive).
The figure for `CN1CCCCC(NC(=O)C(C)(C)C)C1=O` (stereo not drawn) is 2.33% (inactive).
For the compound `COC(=O)C1=C(C)N(Cc2ccccc2C(F)(F)F)C(=NCc2ccc(OC)cc2)NC1c1cccc(C(F)(F)F)c1` (stereo not drawn), the inhibition was 1.76% (inactive).
For `CCc1cc(-c2nnc(SCC(=O)NC3CC3)n2C)cs1`, the inhibition is -0.55% (inactive).
Take `CN1[C@H](Cc2ccccc2)COc2cccc(N3CCSCC3)c2S1(=O)=O`: the inhibition was 4.7% (inactive).
For `C=CCN1C(=O)[C@H](CC(=O)N2CCN(C(=O)OCC)CC2)[C@@]2(C(=O)OCC)CCCC=C12`, the inhibition was 0.1% (inactive).
On to `O=C(NCCC1=CCCCC1)C1CCN(S(=O)(=O)c2ccc(Cl)s2)CC1`, for which the inhibition was 1% (inactive).
The figure for `COCC(=O)N[C@@H]1C[C@@H]2O[C@@H](CO)CC[C@@H]2O[C@@H]1CCc1ccc(-c2ccccc2)cc1` is -0.99% (inactive); for `Cc1cc(NS(=O)(=O)c2ccc(NC(=O)CSc3nnc(SCc4ccc(F)cc4)s3)cc2)nc(C)n1` it is 43.9% (active).
For the compound `CCCc1cc(=O)[nH]c(SCC(=O)Nc2sc3c(c2C#N)CCCC3)n1`, the inhibition was 40.9% (active).
Under `C=CS(=O)(=O)N(Cc1nnn(Cc2ccccc2)c1Br)[C@H](C(=O)OC)C(C)C` stands -1.47% (inactive).
